TbPYK inhibitor = inhibitors of Trypanosoma brucei pyruvate kinase. Potency, µM (titrated, usually from 76.8 µM), without a hit: top-dose activity, negative = inhibition, most hits filed as inhibitors. AID 624173. TbPYK enzyme, Kinase-Glo Plus ATP luminescence, 45 min. actives 0.12% (n = 410,000). Q57TT1; also: potency is read from the fitted curve at half-maximal effect; % is scaled to controls: 0 for no effect and ±100 for the full control effect; nearly all actives have a fitted effect of over 50% in size
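Assay buffer: 50 mM TEA pH 7.2, 100 mM KCl, 10 mM MgCl2, 0.05% BSA, 0.01% Tween-20. Pyruvate kinase from T. brucei plus substrate met compound, then ADP (130 uM final). Luminescence was read post 45 min RT.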
LmPK inh = LmPK (Leishmania mexicana) enzyme inhibition. Q27686. purified LmPK, Kinase-Glo ATP luminescence, 1 h. Potency, µM (doses to about 57.5 µM), without a hit: at the highest dose activity change, negative = inhibition, hits mostly inhibitors. actives 0.37% (n = 290,000). AID 1721; also: potency is read from the fitted curve at half-maximal effect; % is scaled to controls: 0 for no effect and ±100 for the full control effect
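ATP generated from ADP (0.1 mM) and PEP (0.5 mM) by 0.1 nM LmPK over 1 h at room temperature (pH 7.2 imidazole buffer) was detected by coupled luciferase luminescence. Values were normalized to uninhibited and no-enzyme wells.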
Shiga toxin inh = inhibitors of Shiga toxin in Vero cells; Vero cells, Shiga toxin protein synthesis inhibition reporter; inhibition, % at 38.7 µM; actives 9.2% (n = 290,000); AID 2315; in the data active = inhibition mostly above about 28%, no sharp cut-off; inactive = mostly below about 43%; also: 0% is about no effect
RE007 growth inh = less growth of the S. pombe RE007 Vpr strain | S. pombe RE007 Vpr strain, BacTiter-Glo ATP luminescence, 24 h | Potency, µM (titrated, usually from 92.2 µM), for inactives: at the highest dose activity change, negative = less growth, hits mostly inhibitors | actives 0.21% (n = 360,000) | AID 651644; active = well fitted falling curve with a large enough effect; inconclusive = small, poorly fitted or top-dose-only effect; inactive = no such curve, though single readings can be large or run the other way; also: potency is read from the fitted curve at half-maximal effect; % is scaled to controls: 0 for no effect and ±100 for the full control effect; nearly all actives have a fitted effect of over 50% in size
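Fission yeast strain RE007, carrying one chromosomally integrated HIV-1 vpr copy, was seeded at OD 0.01 in PMG+AL medium with 23 nL pinned compound. After 24 h at 30 °C and 99% humidity, viability was read by BacTiter-Glo luminescence.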
Cycloheximide cs = counter-screen hit for Shiga toxin inhibitors, cycloheximide; cell reporter, cycloheximide protein synthesis inhibition counterscreen; max response, %; actives 12% (n = 300,000); AID 2314; in the data active = max response mostly above about 13%, no sharp cut-off; inactive = mostly below about 14%; also: read at 38.3 µM for the half of the compounds with a filed dose; 0% is about no effect
Giardia FBPA inh = Giardia lamblia aldolase inhibition; A8B2U2; AID 2451; Potency, µM (doses to about 59.6 µM), for inactives: top-dose activity, negative = inhibition, actives largely listed as inhibitors; actives 0.71% (n = 290,000); purified Giardia FBPA; also: potency is read from the fitted curve at half-maximal effect; % is scaled to controls: 0 for no effect and ±100 for the full control effect; nearly all actives have a fitted effect of over 55% in size
Target sequence (A8B2U2 whole entry, looked up): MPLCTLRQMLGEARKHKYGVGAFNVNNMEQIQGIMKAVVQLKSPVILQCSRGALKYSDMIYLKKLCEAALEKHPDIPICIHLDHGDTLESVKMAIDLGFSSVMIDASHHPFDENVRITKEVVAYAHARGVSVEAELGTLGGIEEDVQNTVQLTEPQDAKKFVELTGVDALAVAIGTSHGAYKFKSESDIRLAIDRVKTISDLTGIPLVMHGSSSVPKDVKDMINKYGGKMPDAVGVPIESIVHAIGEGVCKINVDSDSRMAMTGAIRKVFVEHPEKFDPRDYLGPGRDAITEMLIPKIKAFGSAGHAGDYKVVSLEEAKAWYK
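Giardia FBPA (40 nM reagent) was preincubated 10 min at RT with compound (up to 57.5 uM final), then substrate plus GAPDH/TPI/NAD/arsenate coupling system with diaphorase/resazurin was added; resorufin fluorescence (525/598 nm) was read after 20 min.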
An asterisk follows results filed as active; ? = inconclusive; . = no result given; ! = not active in a repeat; [ ] = dose if it differs, or a comment. This is one part of a sample in which hits are shown more often than they occur. Unless noted, calls follow the shape of the dose curve; as a rule, active = well fitted curve in the direction sought with a large enough effect; inconclusive = small, poorly fitted or top-dose-only effect, or another doubt; inactive = no such curve, though single readings can be large; an effect the other way counts as inactive or inconclusive.

SMILES	TbPYK inhibitor	LmPK inh	Shiga toxin inh	RE007 growth inh	Cycloheximide cs	Giardia FBPA inh
CCOc1ccc(N(C)C(=O)CS(=O)(=O)c2cccc3nsnc23)cc1	-7%	.	.	.	.	.
O=S(=O)(Nc1ccc(F)cc1F)c1ccc(-n2cccn2)cc1	-1%	.	.	.	.	.
CC(C)(C)c1ccc(/C=N/NC(=O)c2ccccn2)cc1	-8%	-15%	42*	-20%	38*	-22%
C/C(=N\N=c1/sc2ccccc2n1C)c1ccccn1	2%	-1%	69*	-4%	78*	-1%
Cc1nc(CC(=O)Nc2cccc(C)c2C)cs1	0%	.	.	.	.	.
O=S(=O)(c1ccc(Br)cc1F)N1CCC(O)CC1	1%	.	.	-1%	.	.
NC(=S)c1ccc[n+]([C@@H]2O[C@@H](COP(=O)([O-])OP(=O)(O)OC[C@H]3O[C@@H](n4cnc5c(N)ncnc54)[C@H](OP(=O)(O)O)[C@H]3O)C(O)C2O)c1 (some centres undefined)	.	.	.	.	.	1%
N#CC1=C2SCN(Cc3ccccc3)CN2C(=O)CC1c1ccc2c(c1)OCO2 (centres undefined)	?	-6%	-5	11%	-1	0.89µM*
COCCn1c(C)cc(/C=C2/NC(=O)N(c3ccc(Cl)cc3)C2=O)c1C	-3%	-1%	16	6%	55*	-5%
COCCCNc1oc(-c2ccccc2F)nc1C#N	-3%	-3%	34	11%	24*	2%
Cc1ccc(NC(=O)c2ccc(CSc3nnc(C)s3)cc2)cc1	-4%	2%	140*	1%	55*	5%
CCN(CC(=O)NCc1cccs1)C(=O)c1ccc(OC)c(OC)c1	10%	.	.	-16%	.	.
Cc1cnc(C(=O)Nc2cc(F)ccc2C)cn1	-9%	-10%	26	-16%	12	1%
COc1ccc(OCc2nnc(SCC(=O)NC3CCCCC3)o2)cc1	8%	2%	30*	0%	10	2%
O=C(NCc1cccc(F)c1)c1ccccc1NC(=O)c1nsc2ccccc12	-1%[15.4 µM]	.	.	.	.	.
CC(C)c1ccc(OCc2ccc(C(=O)O)o2)cc1	0%	21%	64*	7%	35*	?
O=C(CN1CCOCC1)Nc1nc2ccc(Br)cc2s1	.	2%	77	-9%[3.69 µM]	27	-3%
Cc1cc2ncc(-c3ncc(C(F)(F)F)cc3Cl)cn2n1	-8%	?	10	-13%	15*	0%
O=C(c1cc(COc2ccc3ncccc3c2)on1)N1CCC[C@H]1CO	-4%	-1%	56*	-14%	34*	4%
CCSc1ncc(Cl)c(C(=O)N(Cc2ccccc2Cl)C2CCS(=O)(=O)C2)n1 (centres undefined)	-2%	.	.	.	.	.
CN(C)c1ccc(N=Cc2cccn2C)cc1	-10%	-7%	107*	-18%	85*	-24%
CCOC(=O)C1=NN(C(=O)c2ccccc2)C(O)(c2ccc(C)cc2)C1 (centres undefined)	4%	0%	89*	3%	45*	11%
COc1ccc(N2CCN(C(=O)CN3C(=O)COc4ccc(S(=O)(=O)N5CCC(C)CC5)cc43)CC2)cc1	2%	.	.	.	.	.
Cc1ccc(Nc2nc3ccccc3[nH]2)nc1	1%	5%	53*	22%	26*	5%
O=C(Nc1ccc2nc(C3CC3)n(Cc3ccc(F)cc3)c(=O)c2c1)c1ccco1	0%	3%	46	-25%	20	4%
SMILES	TbPYK inhibitor	LmPK inh	Shiga toxin inh	RE007 growth inh	Cycloheximide cs	Giardia FBPA inh
COc1ccc(C(=O)NCC(=O)OCC(=O)Nc2cc([N+](=O)[O-])ccc2F)cc1	-1%	-2%	15	-5%	-10	3%
O=C(Nc1ccc(C(=O)NC2CCCCC2)cc1)c1cncc(Br)c1	5%	-1%	-13	14%	0	-6%
Cc1[nH]c2ccccc2c1N=Nc1cccc(C(=O)O)c1	-9%	-2%	108*	24%	58*	13%
CCc1ccc(OCC(=O)O/N=C(\N)c2ccccn2)cc1	4%	-8%	85*	-5%	54*	1%
COc1cccc2c1Oc1ncccc1N(C(=O)CCC(=O)NCCC(C)C)C2	10%	.	.	.	.	.
Cc1ccc(-c2nnc(Nc3ccc(Br)cc3)c3ccccc23)cc1S(=O)(=O)N1CCOCC1	3%	.	.	.	.	.
O=C(NCc1nc(-c2ccccc2)no1)c1ccco1	-2%	.	.	.	.	.
C1=C(CCNc2ncnc3nc[nH]c23)CCCC1	-1%	-10%	38*	10%	37*	-9%
C=CCN=C1N[C@@H](c2cccc(C(F)(F)F)c2)C(C(=O)OC)=C(C)N1CC	-11%	-8%	13	-12%	-3	16µM*
O=C(CCC(=O)c1ccc[nH]1)c1ccc(Cl)cc1	-6%	-1%	100*	-28%	46*	-1%
CC(C)CN1CCC(=O)N(CCSc2ccc(Br)cc2)CC1	0%	4%	53*!	-5%	25	3%
Cc1ccc(OCc2ccc(C(=O)NN)o2)cc1C	-2%	3%	31	-14%	26*	3%
Cc1cnc2c(c1SCC(=O)Nc1ccc(F)cc1F)c(=O)n(C)c(=O)n2C	2%	.	.	.	.	.
O=C(NC(=O)c1c(F)cccc1F)Nc1ccccc1SC(F)F	0%	-2%	28	0%	11*	-4%
COc1cc(-c2n[nH]c(=S)n2/N=C/c2cccn2C)cc(OC)c1OC	?	7.9µM*	3	9%	-3	-15%
Oc1ccccc1C=NCCN=Cc1ccccc1O	7%	-24%	28	4%	1	-25%
Cc1ccc(C(=O)CSc2nc(C)cc(C)c2C(=O)Nc2cccc(C)c2)cc1	0%	.	.	.	.	.
C=CCn1ccc(=O)nc1SC	6%	.	.	2%	.	.
CCCCC#CC1C=CC(Oc2cc(OC)c(OC)c(OC)c2)C(COC(=O)OCC)O1 (centres undefined)	.	.	.	.	.	-11%[12.9 µM]
O=C(N/N=C/c1ccc(-c2cccc([N+](=O)[O-])c2)o1)c1ccc([N+](=O)[O-])cc1	3%	-1%	9	-17%	15	0%
O=c1[nH]c(SCCOc2ccccc2)nc2ccccc12	0%	6%	35	-10%	21	-5%
CC1(C)N(O)C(c2ccc(C(=O)O)cc2)=[N+]([O-])C1(C)C	.	.	.	.	.	40µM*
O=C(NCCCN1CCOCC1)c1ccc2nc(Cc3ccccc3F)oc2c1	3%	-4%	23	0%	22*	.
COC(=O)c1ccnc(SCC(=O)c2ccccc2)c1	-11%	-30%	79*	1%	43*	10%
COC1=C(C(=O)O)N2C(=O)[C@@H](NC(=O)C(N)C3C=CCC=C3)[C@H]2SC1 (some centres undefined)	4%	.	.	.	.	.
CC(=O)Nc1ccc2nc(C3CC3)n(Cc3ccc(Cl)cc3)c(=O)c2c1	-1%	11%	49*	1%	23*	3%
COc1ccc(Nc2nc(-c3ccc(OC)cc3)c(CCC(=O)O)s2)cc1	-6%	5%	-6	6%	2	3%

Screens deposited in PubChem by National Center for Advancing Translational Sciences (NCATS).
